In PubChem BioAssay (NCATS) one finds Potency, outcome and activity change, negative = cytotoxic data, which are given here for 24 compounds.

Results filed as inconclusive are left out. Unmarked numbers belong to inactive results. Active and inactive are the calls of the source. Calls come from the whole dose curve; as a rule, active = well fitted curve in the direction sought with a large enough effect; inconclusive = small, poorly fitted or top-dose-only effect, or another doubt; inactive = no such curve, though single readings can be large; an effect the other way counts as inactive or inconclusive.

Assay [1] can be described thus: qHTS of pediatric cancer cell lines to identify multiple opportunities for drug repurposing: Primary screen for BT-12 cells (AID 1347101).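 For activity change, negative = cytotoxic: plate controls were DMSO for no effect and bortezomib positive control for full effect.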 Note: nearly all actives have a fitted effect of over 25% in size. Note: potency is the fitted concentration of half-maximal effect. The essentials: (§1)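 Cells (500-1,000/well) rested 5 h, then received compounds for 48 h; metabolically active cells were measured by CellTiter-Glo luminescence. Final concentrations spanned up to 46 µM (MIPE, 11-point) or 0.59 nM-46 µM (NPC, 8-point) in primary screens, 11-point in follow-ups.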
(qHTS replaces the single test concentration by a dilution series.)

Assay [2] in a line: qHTS of pediatric cancer cell lines to identify multiple opportunities for drug repurposing: Primary screen for Rh18 cells (AID 1347102). For activity change, negative = cytotoxic: % is set by controls: 0 for no effect and ±100 for the full control effect. Note: nearly all actives have a fitted effect of over 65% in size. Note: potency is the fitted concentration of half-maximal effect. The essentials:
as §1

The nature of assay [3]: qHTS of pediatric cancer cell lines to identify multiple opportunities for drug repurposing: Primary screen for OHS-50 cells (AID 1347103).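 For activity change, negative = cytotoxic: plate controls were DMSO neutral control for no effect and bortezomib positive control for full effect.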 Note: nearly all actives have a fitted effect of over 40% in size. Note: potency is the fitted concentration of half-maximal effect. The method, boiled down: as §1
Assay [4] in a line: qHTS of pediatric cancer cell lines to identify multiple opportunities for drug repurposing: Primary screen for RD cells (AID 1347104).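 For activity change, negative = cytotoxic: plate controls were DMSO for no effect and bortezomib for full effect.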 Note: nearly all actives have a fitted effect of over 55% in size. Note: potency is the fitted concentration of half-maximal effect. The method, boiled down:
(§2)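 Following a 5-hour attachment period, cells at 500-1,000/well received compounds and were cultured for 48 hours. CellTiter-Glo was added and luminescence read to estimate viable, metabolically active cells.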

Assay [5] in a line: qHTS of pediatric cancer cell lines to identify multiple opportunities for drug repurposing: Primary screen for MG 63 (6-TG R) cells (AID 1347105). Note: % is set by controls: 0 for no effect and ±100 for the full control effect; nearly all actives have a fitted effect of over 50% in size. The essentials:
as §2

Assay [6] in a line: qHTS of pediatric cancer cell lines to identify multiple opportunities for drug repurposing: Primary screen for control Hh wild type fibroblast cells (AID 1347106).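 Note: series mostly up to about 46 µM; % is set by controls: 0 for no effect and ±100 for the full control effect; a drop in luminescence marks cytotoxicity and a rise apparent proliferation; nearly all actives have a fitted effect of over 55% in size.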 The method, boiled down: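 Viability after 48 h compound treatment at 37C, 500-1,000 cells/well, read as ATP luminescence with CellTiter-Glo. Primary screens used 11-point (MIPE, 0.78 nM-46 µM) or 8-point (NPC, 0.59 nM-46 µM) final concentrations; follow-up screens used 11-point dilutions.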

Assay [7] can be described thus: qHTS of pediatric cancer cell lines to identify multiple opportunities for drug repurposing: Primary screen for Rh30 cells (AID 1347107). Note: series mostly up to about 46 µM; % is set by controls: 0 for no effect and ±100 for the full control effect; nearly all actives have a fitted effect of over 75% in size. The essentials:
as §1

A short description of assay [8]: qHTS of pediatric cancer cell lines to identify multiple opportunities for drug repurposing: Primary screen for Rh41 cells (AID 1347108).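 Note: series mostly up to about 46 µM; luminescence drop marks cytotoxic hits; nearly all actives have a fitted effect of over 70% in size.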 The essentials: as §2
Assay [9] can be described thus: qHTS of pediatric cancer cell lines to identify multiple opportunities for drug repurposing: Confirmatory screen for NB1643 cells (AID 1347109).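 Note: plate controls were DMSO for no effect and bortezomib for full effect; nearly all actives have a fitted effect of over 45% in size.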 The method, boiled down: as §1
Assay [10] is described as follows: qHTS of pediatric cancer cell lines to identify multiple opportunities for drug repurposing: Confirmatory screen for A673 cells (AID 1347110).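 Note: cells exposed to compound for 48 h before the viability read; nearly all actives have a fitted effect of over 65% in size.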 The essentials: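 Cells plated at 500-1,000/well were treated five hours later with multi-point dilutions up to 46 µM final. After two days, CellTiter-Glo was added and luminescence read.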

Turning to `CCCCc1ncc(/C=C(\Cc2cccs2)C(=O)O)n1Cc1ccc(C(=O)O)cc1`, the Potency result in assay [1], in assay [2], in assay [3], in assay [4], in assay [5] and in assay [8] was “inactive” each time. The compound was called inactive in [6] and in [7].
Turning to `N[C@@H](CSCCCO)C(=O)O`, the Potency result in [1], in assay [2], in assay [3], in [4], in assay [5] and in [8] was “inactive” each time. Also, the compound was called inactive in assay [6].
With `CCOC(=O)[C@H](CCc1ccccc1)N[C@@H](C)C(=O)N1C(=O)N(C)C[C@H]1C(=O)O`, the Potency entry in assay [1], in [2], in [3], in assay [4], in assay [5] and in [8] was “inactive” each time. Also, the result in assay [6] and in assay [7] was inactive.
For `C[C@H](N)[C@H](O)c1cccc(O)c1`, the Potency result in [1], in assay [2], in [3], in assay [4], in assay [5] and in [8] was “inactive” each time. Besides, the outcome in [6] was inactive.
Consider `CC1(C)CO[C@@H](CC(=O)O)CN1`, for which the Potency entry in assay [1], in assay [2], in [3], in assay [4], in [5] and in assay [8] was “inactive” throughout. The compound was called inactive in [6] and in [7].
As to `C[C@@H]1CC[C@@]2(OC1)O[C@H]1C[C@H]3[C@@H]4CC[C@H]5C[C@@H](O)CC[C@]5(C)[C@H]4CC(=O)[C@]3(C)[C@H]1[C@@H]2C`, the activity change, negative = cytotoxic was 6.34% [at 6.03 µM] in [1]; 11.3% [at 4.84 µM] in assay [2]; 9.93% [at 6.18 µM] in assay [3]; 12.6% [at 4.84 µM] in assay [4]; -5.19% [at 4.84 µM] in [5]; 6.44% [at 4.84 µM] in assay [6]. The activity change, negative = cytotoxic in [8] is 21.2% [at 4.84 µM].
In the case of `CSc1ccc2c(c1)N(CCC1CCCCN1C)c1ccccc1S2` (stereo unspecified), the Potency in assay [1] was 24.6 µM (active); in assay [2] it was 16.8 µM (active); in assay [3] it was 17.4 µM (active); in assay [4], 26.6 µM (active). Besides, the compound was classed as inactive in [6].
Turning to `O=c1[nH]cnc2c1ncn2[C@@H]1O[C@H](CO)[C@@H](O)[C@H]1O`, the Potency entry in assay [1], in assay [2], in [3], in assay [4], in assay [5] and in assay [8] was “inactive” throughout. For the same compound, the outcome in assay [6] was inactive.
Take `O=S(=O)(O)NC1CCCCC1`: the Potency result in assay [1], in assay [2], in assay [3], in assay [4], in [5] and in [8] was “inactive” in each case. Moreover, the result in assay [6] and in assay [7] was inactive.
With `COc1ccc2cc1Oc1cc3c(cc1OC)CC[N+](C)(C)[C@H]3Cc1ccc(cc1)Oc1c(OC)c(OC)cc3c1[C@@H](C2)[N+](C)(C)CC3`, the Potency entry in assay [1], in assay [2], in assay [3], in assay [4], in assay [5] and in assay [8] was “inactive” each time. The outcome in assay [6] was inactive.
Regarding `O=C1N=C(O)CN1/N=C/c1ccc(-c2ccc([N+](=O)[O-])cc2)o1`, the Potency result in [1], in [2], in [3], in assay [4], in assay [5] and in [8] was “inactive” in each case. Besides, the Potency result in assay [9] and in assay [10] was “inactive” throughout. The result in [6] and in [7] was inactive.
For the compound `Oc1cccc(O)c1`, the Potency result in assay [1], in assay [2], in [3], in assay [4], in assay [5] and in [8] was “inactive” each time. Further, the call in assay [6] was inactive.
For the compound `NC(N)=NCCC[C@H](N)C(=O)O`, the activity change, negative = cytotoxic is 1.23% [at 6.03 µM] in assay [1]; 15.1% [at 4.84 µM] in [2]; -1.99% [at 6.18 µM] in [3]; 2.4% [at 4.84 µM] in assay [4]; -20.2% [at 4.84 µM] in [5]; 15% [at 4.84 µM] in assay [6]. Also, the activity change, negative = cytotoxic in [8] was 10.4% [at 4.84 µM].
Consider `O=C1NC(=O)[C@@]2(CCOc3ccc(F)cc32)N1`, for which the Potency entry in assay [1], in assay [2], in [3], in assay [4], in assay [5] and in assay [8] was “inactive” each time. In addition, the compound was called inactive in [6] and in assay [7].
Take `NCCNCCNCCN`: the Potency entry in assay [1], in assay [2], in [3], in [4], in assay [5] and in [8] was “inactive” throughout. Moreover, the compound was classed as inactive in [6] and in [7].
In the case of `C#CCN(C)Cc1ccccc1`, the Potency entry in assay [1], in [2], in [3], in [4], in assay [5] and in assay [8] was “inactive” throughout. In assay [6], the call was inactive.
On to `CC1=C(CC(=O)O)c2cc(F)ccc2/C1=C\c1ccc(S(C)(=O)=O)cc1`, for which the Potency result in [1], in assay [2], in assay [3], in [4], in [5] and in assay [8] was “inactive” in each case. Also, the call in assay [6] and in assay [7] was inactive.
`N[C@H]1C(O)O[C@H](CO)[C@@H](O)[C@@H]1O` (stereo partly specified): the Potency result in assay [1], in assay [2], in assay [3], in [4], in assay [5] and in assay [8] was “inactive” each time. Also, the result in [6] was inactive.
Regarding `CN1CCOC(c2ccccc2)c2ccccc2C1` (stereo unspecified), the Potency result in [1], in assay [2], in assay [3], in assay [4], in assay [5] and in [8] was “inactive” each time. In [6], the call was inactive.
On to `CC(C)(O)c1ccccc1CC[C@@H](SCC1(CC(=O)O)CC1)c1cccc(/C=C/c2ccc3ccc(Cl)cc3n2)c1`, for which the Potency entry in [1], in assay [2], in assay [3], in assay [4], in assay [5] and in [8] was “inactive” throughout. Also, the result in [6] and in assay [7] was inactive.
In the case of `CN(C)CC[C@@H](c1ccc(Cl)cc1)c1ccccn1`, the Potency entry in [1], in assay [2], in assay [3], in assay [4], in assay [5] and in assay [8] was “inactive” in each case. In addition, the compound was classed as inactive in assay [6] and in assay [7].
Take `COc1ccc2[nH]c(S(=O)Cc3ncc(C)c(OC)c3C)nc2n1` (stereo unspecified): the Potency result in assay [1], in [2], in [3], in assay [4], in [5] and in assay [8] was “inactive” in each case. Moreover, the compound was called inactive in assay [6] and in [7].
`N[C@@H](CSSC[C@H](N)C(=O)O)C(=O)O`: the activity change, negative = cytotoxic in assay [1] was 5.67% [at 0.745 µM]; in [2], 0.304% [at 0.597 µM]; in [3] it was 6.93% [at 0.73 µM]; in [4], 5.61% [at 0.597 µM]; in assay [5], 0.733% [at 0.597 µM]; in [6] it was 21.8% [at 0.597 µM]. For the same compound, the activity change, negative = cytotoxic is 12% [at 0.597 µM] in assay [7] and 8.25% [at 0.597 µM] in [8].
`NC(=O)c1ncn([C@@H]2O[C@H](CO)[C@@H](O)[C@H]2O)c1N`: the Potency result in assay [1], in assay [2], in assay [3], in assay [4], in assay [5] and in assay [8] was “inactive” each time. The compound was classed as inactive in assay [6] and in assay [7].
